Data: PubChem BioAssay (NCI)
This is part of a sample that, as a whole, favours compounds with a hit. Of some 79,000 tested, about 15% had one in any assay. Values without a mark were called inactive. The source made the active and inactive calls. No stated cut-off is given here; in the data, active means growth inhibition above about 70%; inactive means the rest.

Experiment: NCI Yeast Anticancer Drug Screen. Data for the CLN2oe strain (AID 163);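 further: 0% = growth of vehicle-only control cultures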
Conditions: S. cerevisiae CLN2oe strain, hits give high values
Procedure: Growth inhibition of yeast strains with defined genetic alterations is measured as a screen for potential anti-cancer activity. Selected strains with alterations in DNA damage repair or cell cycle control were exposed to compounds and growth inhibition was measured relative to vehicle treated controls. The strain used in this assay is CLN2oe

Structure (SMILES)	growth inhibition (at 1.2 µM)	growth inhibition (at 3.7 µM)	growth inhibition (at 11.0 µM)	growth inhibition (at 33.0 µM)	growth inhibition (at 100.0 µM)
COc1cc(O)c2c(O)c3c(c4c2c1[C@]1(C4)C(C)=CCCC1(C)C)[C@H](O)[C@@]1(O)CC(=O)C(C(N)=O)=C(O)[C@@]1(O)C3=O	-6%	94% (active)	98% (active)	97% (active)	93% (active)
O=C(O)C1C2CCC(C2)C1c1ccccc1 (stereo not given)	-7%	-10%	-6%	-1%	18%
CC[C@]1(O)CC(OC2CC(N(C)C)C(O)C(C)O2)c2c(cc3c(c2O)C(=O)c2c(O)cccc2C3=O)[C@@H]1C(=O)OC (stereo not given in full)	-37%	-6%	12%	89% (active)	95% (active)
C[C@]12CCC3[C@@H](CC[C@@H]4c5nonc5CC[C@]34C)C1CCC2=O (stereo not given in full)	38%	41%	48%	47%	51%
C=C[C@H]1CN2CC[C@H]1C[C@@H]2[C@@H](O)c1ccnc2ccccc12	1%	2%	3%	5%	2%
Cc1cc[n+](C2=C(Nc3cccc(C(F)(F)F)c3)C(=O)c3ccccc3C2=O)cc1	3%	4%	6%	-3%	-4%
O=C(O)C1C2c3ccccc3C(c3ccccc32)C1C(=O)O (stereo not given)	-4%	2%	-4%	-3%	1%
Cc1ccc2c(c1)C1(C)c3cc(C)ccc3SP1S2 (stereo not given)	15%	-13%	-14%	25%	4%
